# From the antibiotic and cytotoxicity screens of Wong et al. (2023)
# Out of some 39,000 compounds screened, about 1,500 (3.8%) were called active. The entries come from a sample that favours actives as a whole.
# Tested on: HSkMC (human skeletal muscle cells)
# Assay: cytotoxicity call (relative viability < 0.9)
# Conditions: 10 µM
row,SMILES,cytotoxicity call
1,CC(=O)Oc1ccccc1C(=O)Nc1ccccc1,inactive
2,C[C@@H]1CN([C@@H](C)CO)C(=O)Cc2cc(NS(=O)(=O)c3cn(C)cn3)ccc2O[C@H]1CN(C)C,inactive
3,Cc1cc(C(=O)Nc2cccc3c2O[C@@H](CN(C)C(=O)Nc2ccccc2)[C@@H](C)CN([C@@H](C)CO)C3=O)n(C)n1,inactive
4,COc1ccc(NC(=O)N(C)C[C@@H]2Oc3c(NC(=O)C4CC4)cccc3C(=O)N([C@@H](C)CO)C[C@@H]2C)cc1,inactive
5,CC(C)NC(=O)N(C)C[C@H]1Oc2ccc(NC(=O)CCCN(C)C)cc2C(=O)N([C@H](C)CO)C[C@@H]1C,inactive
6,C=CCN(C(=O)[C@H]1N(CCOCCO)C(=O)[C@H]2[C@H](C(=O)O)[C@@H]3C=C[C@@]21O3)c1ccc(OC)cc1,inactive
7,COc1ccc(S(=O)(=O)Nc2ccc3c(c2)C(=O)N([C@H](C)CO)C[C@H](C)[C@H](CN(C)Cc2ccc(C(F)(F)F)cc2)OCCCC[C@@H](C)O3)cc1,inactive
8,C[C@@H]1CN([C@@H](C)CO)C(=O)c2cccc(NC(=O)c3ccncc3)c2O[C@@H]1CN(C)S(=O)(=O)c1cccs1,inactive
9,COc1ccc(-c2ccc3c(c2)O[C@H](CN(C)CC2CCOCC2)[C@H](C)CN([C@H](C)CO)S3(=O)=O)cc1,inactive
10,O=C(CN1CCOCC1)NCC[C@@H]1CC[C@@H](NC(=O)c2ccccc2F)[C@@H](CO)O1,active
11,COCCOC(=O)C1=C(C)NC(C)=C(C(=O)OC(C)C)C1c1cccc([N+](=O)[O-])c1 (stereo not drawn),inactive
12,Cc1noc(C)c1S(=O)(=O)Nc1ccc2c(c1)C(=O)N([C@H](C)CO)C[C@H](C)[C@@H](CN(C)S(C)(=O)=O)OCCCC[C@H](C)O2,inactive
13,C[C@@H]1CN([C@@H](C)CO)C(=O)Cc2cc(NS(C)(=O)=O)ccc2O[C@H]1CN(C)Cc1ccc(C(F)(F)F)cc1,inactive
14,C[C@H](CO)N1C[C@H](C)[C@@H](CN(C)Cc2ccc(C(F)(F)F)cc2)Oc2ccc(NS(=O)(=O)c3ccc(Cl)cc3)cc2C1=O,active
15,Cc1ccc(S(=O)(=O)N(C)C[C@H]2Oc3c(NC(=O)C4CC4)cccc3C(=O)N([C@@H](C)CO)C[C@H]2C)cc1,inactive
16,C[C@@H]1CN([C@H](C)CO)C(=O)c2cccc(NC(=O)C3CCOCC3)c2O[C@@H]1CN(C)Cc1ccc2c(c1)OCO2,inactive
17,CC(C)Nc1ncnc(N)c1[N+](=O)[O-],inactive
18,CCCCCCCc1c(C)c(O)cc2c1[nH]c1ccccc12,inactive
19,C[C@@H]1CN([C@H](C)CO)C(=O)c2cccc(NC(=O)c3ccc(-c4nccs4)cc3)c2O[C@@H]1CN(C)C(=O)NC1CCCCC1,inactive
20,C[C@@H]1CCCCO[C@@H](CN(C)Cc2ccc(Cl)c(Cl)c2)[C@@H](C)CN([C@H](C)CO)C(=O)c2cc(N(C)C)ccc2O1,inactive
